# Results: article PMC7862700, “An all-to-all approach to the identification of sequence-specific readers for epigenetic DNA modifications on cytosine”
# Experiments:
# Test in all cases: DAPPL (digital affinity profiling via proximity ligation, sequencing); 10 mM Tris-HCl pH 7.5, 50 mM NaCl, 1 mM DTT, 4% glycerol, room temperature, 30 min; GST-TFs on glutathione beads, 16-mer random dsDNA library, 0.1% formaldehyde crosslink after washing; high values mean tight binding
# [1] = biological target: T1, FEV (Homo sapiens, UniProt Q99581 1-238); settings: protein: recombinant; tags: N-terminal GST; dsDNA, one strand shown
# T1 sequence: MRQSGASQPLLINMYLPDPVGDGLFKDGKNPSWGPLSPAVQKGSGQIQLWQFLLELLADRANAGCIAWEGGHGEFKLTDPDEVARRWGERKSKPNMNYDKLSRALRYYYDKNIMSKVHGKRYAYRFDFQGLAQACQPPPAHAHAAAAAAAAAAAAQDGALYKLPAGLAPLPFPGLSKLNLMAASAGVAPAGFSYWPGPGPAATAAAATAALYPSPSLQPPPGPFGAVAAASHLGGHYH
# Procedure, shortened: (§1)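 A tag-only sample was pooled with DNA-barcoded human transcription factors that had been expressed in yeast as GST fusions and captured on glutathione beads. The pools were incubated for 30 min at room temperature with 200 nmole of a random double-stranded 16-mer DNA library in Tris/NaCl/DTT/glycerol buffer, then washed, crosslinked with 0.1% formaldehyde, proximity-ligated (BsaI/T4 ligase, 1 h, 37 °C), PCR-amplified and sequenced on an Illumina NextSeq500. Binding signal is each hexamer's read frequency for a factor divided by its frequency for the tag-only sample.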
# [2] = biological target: ETV5 (Homo sapiens, UniProt P41161 1-510); settings: protein: recombinant; tags: N-terminal GST; dsDNA, one strand shown
# Procedure, shortened: as §1
# [3] = biological target: HSF1 (Homo sapiens, UniProt Q00613 1-529); settings: protein: recombinant; tags: N-terminal GST; chain copies: 3; dsDNA, one strand shown
# Procedure, shortened: as §1
# [4] = biological target: T2, SPIC (Homo sapiens, UniProt Q8N5J4 1-248); settings: protein: recombinant; tags: N-terminal GST; dsDNA, one strand shown
# T2 sequence: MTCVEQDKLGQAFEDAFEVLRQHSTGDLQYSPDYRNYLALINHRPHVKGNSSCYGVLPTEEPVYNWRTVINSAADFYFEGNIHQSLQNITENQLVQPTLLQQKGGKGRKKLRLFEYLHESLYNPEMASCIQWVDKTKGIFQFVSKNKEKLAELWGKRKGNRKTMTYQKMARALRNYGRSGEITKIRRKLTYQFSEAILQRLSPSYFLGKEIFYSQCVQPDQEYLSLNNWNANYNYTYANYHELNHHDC
# Procedure, shortened: as §1
# [5] = biological target: ELF4 (Homo sapiens, UniProt Q99607 1-663); settings: protein: recombinant; tags: N-terminal GST; dsDNA, one strand shown
# Procedure, shortened: as §1
# [6] = biological target: T3, ELK4 (Homo sapiens, UniProt P28324-2 1-405); settings: protein: recombinant; tags: N-terminal GST; dsDNA, one strand shown
# T3 sequence: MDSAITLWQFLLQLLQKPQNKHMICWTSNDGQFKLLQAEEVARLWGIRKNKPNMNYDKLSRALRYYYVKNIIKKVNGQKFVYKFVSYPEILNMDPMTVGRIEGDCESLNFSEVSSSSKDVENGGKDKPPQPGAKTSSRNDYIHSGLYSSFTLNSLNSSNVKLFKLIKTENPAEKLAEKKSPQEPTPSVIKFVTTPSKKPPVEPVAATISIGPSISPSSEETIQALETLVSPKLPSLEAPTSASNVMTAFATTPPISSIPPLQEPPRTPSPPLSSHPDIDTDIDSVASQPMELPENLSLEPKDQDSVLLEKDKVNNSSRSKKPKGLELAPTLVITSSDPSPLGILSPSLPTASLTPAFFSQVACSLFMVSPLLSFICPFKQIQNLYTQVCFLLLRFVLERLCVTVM
# Procedure, shortened: as §1
# [7] = biological target: T4, ETV2 (Homo sapiens, UniProt O00321 1-342); settings: protein: recombinant; tags: N-terminal GST; dsDNA, one strand shown
# T4 sequence: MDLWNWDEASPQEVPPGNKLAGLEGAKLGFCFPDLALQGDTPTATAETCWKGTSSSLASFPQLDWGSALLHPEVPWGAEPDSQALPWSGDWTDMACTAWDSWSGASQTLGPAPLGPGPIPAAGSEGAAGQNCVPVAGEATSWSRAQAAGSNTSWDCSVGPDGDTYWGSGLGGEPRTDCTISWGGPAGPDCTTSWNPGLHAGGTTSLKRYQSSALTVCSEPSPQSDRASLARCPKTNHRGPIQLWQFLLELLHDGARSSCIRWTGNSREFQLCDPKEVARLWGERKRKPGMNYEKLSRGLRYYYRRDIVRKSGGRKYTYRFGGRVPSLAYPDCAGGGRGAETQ
# Procedure, shortened: as §1
# [8] = biological target: T5, ELF3 (Homo sapiens, UniProt P78545 1-371); settings: protein: recombinant; tags: N-terminal GST; dsDNA, one strand shown
# T5 sequence: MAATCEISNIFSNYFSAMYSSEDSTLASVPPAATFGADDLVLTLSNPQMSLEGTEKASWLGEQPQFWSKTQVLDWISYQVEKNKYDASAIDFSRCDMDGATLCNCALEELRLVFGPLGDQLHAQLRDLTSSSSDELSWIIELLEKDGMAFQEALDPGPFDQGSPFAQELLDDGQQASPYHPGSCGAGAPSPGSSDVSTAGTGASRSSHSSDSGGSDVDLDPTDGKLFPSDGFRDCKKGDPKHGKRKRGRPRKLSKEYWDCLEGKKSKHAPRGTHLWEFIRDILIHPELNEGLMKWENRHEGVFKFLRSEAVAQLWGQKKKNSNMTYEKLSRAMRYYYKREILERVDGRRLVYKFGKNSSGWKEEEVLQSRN
# Procedure, shortened: as §1
# [9] = biological target: CRX (Homo sapiens, UniProt O43186 1-299); settings: protein: recombinant; tags: N-terminal GST; dsDNA, one strand shown
# Procedure, shortened: as §1
# [10] = biological target: ETV1 (Homo sapiens, UniProt P50549 1-477); settings: protein: recombinant; tags: N-terminal GST; dsDNA, one strand shown
# Procedure, shortened: as §1
# [11] = biological target: T6, ERF (Homo sapiens, UniProt P50548 1-548); settings: protein: recombinant; tags: N-terminal GST; dsDNA, one strand shown
# T6 sequence: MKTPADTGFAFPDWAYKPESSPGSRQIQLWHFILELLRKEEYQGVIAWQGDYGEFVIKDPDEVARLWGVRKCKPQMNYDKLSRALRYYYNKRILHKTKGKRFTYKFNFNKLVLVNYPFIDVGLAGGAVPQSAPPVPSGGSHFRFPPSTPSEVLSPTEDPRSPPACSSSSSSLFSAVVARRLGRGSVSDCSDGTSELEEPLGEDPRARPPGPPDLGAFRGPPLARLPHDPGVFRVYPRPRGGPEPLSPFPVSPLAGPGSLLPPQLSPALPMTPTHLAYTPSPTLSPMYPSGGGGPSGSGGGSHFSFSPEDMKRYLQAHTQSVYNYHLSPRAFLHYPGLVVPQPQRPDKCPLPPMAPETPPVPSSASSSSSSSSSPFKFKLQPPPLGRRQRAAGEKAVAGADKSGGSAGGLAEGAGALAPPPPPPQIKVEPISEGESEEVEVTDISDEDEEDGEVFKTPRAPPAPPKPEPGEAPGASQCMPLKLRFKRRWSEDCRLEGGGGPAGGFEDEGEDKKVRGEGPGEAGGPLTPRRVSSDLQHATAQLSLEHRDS
# Procedure, shortened: as §1
# [12] = biological target: T7, ETV3L (Homo sapiens, UniProt Q6ZN32 1-361); settings: protein: recombinant; tags: N-terminal GST; dsDNA, one strand shown
# T7 sequence: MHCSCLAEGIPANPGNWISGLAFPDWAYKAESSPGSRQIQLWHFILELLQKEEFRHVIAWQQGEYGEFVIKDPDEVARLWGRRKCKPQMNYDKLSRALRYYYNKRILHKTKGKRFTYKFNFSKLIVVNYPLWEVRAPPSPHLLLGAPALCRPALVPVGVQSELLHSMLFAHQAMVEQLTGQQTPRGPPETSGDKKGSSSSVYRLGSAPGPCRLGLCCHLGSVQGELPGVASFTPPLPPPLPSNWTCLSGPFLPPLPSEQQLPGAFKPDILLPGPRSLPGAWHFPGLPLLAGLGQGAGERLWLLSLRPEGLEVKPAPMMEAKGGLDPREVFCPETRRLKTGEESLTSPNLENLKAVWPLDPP
# Procedure, shortened: as §1
# [13] = biological target: T8, ETS2 (Homo sapiens, UniProt P15036 1-469); settings: protein: recombinant; tags: N-terminal GST; dsDNA, one strand shown
# T8 sequence: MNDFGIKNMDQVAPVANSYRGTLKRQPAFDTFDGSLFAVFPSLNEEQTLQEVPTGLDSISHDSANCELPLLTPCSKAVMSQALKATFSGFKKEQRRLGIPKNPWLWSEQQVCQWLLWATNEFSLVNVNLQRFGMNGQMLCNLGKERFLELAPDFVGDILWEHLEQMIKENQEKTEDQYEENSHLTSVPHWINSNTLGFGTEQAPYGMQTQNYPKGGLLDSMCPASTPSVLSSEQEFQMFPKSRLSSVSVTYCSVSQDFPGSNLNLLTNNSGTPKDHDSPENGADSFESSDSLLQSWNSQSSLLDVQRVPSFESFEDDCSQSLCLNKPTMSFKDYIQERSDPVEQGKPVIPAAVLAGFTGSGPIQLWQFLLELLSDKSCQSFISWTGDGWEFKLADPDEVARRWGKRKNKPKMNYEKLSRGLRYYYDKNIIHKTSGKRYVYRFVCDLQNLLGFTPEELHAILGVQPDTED
# Procedure, shortened: as §1
# [14] = biological target: T9, SPDEF (Homo sapiens, UniProt O95238 1-335); settings: protein: recombinant; tags: N-terminal GST; dsDNA, one strand shown
# T9 sequence: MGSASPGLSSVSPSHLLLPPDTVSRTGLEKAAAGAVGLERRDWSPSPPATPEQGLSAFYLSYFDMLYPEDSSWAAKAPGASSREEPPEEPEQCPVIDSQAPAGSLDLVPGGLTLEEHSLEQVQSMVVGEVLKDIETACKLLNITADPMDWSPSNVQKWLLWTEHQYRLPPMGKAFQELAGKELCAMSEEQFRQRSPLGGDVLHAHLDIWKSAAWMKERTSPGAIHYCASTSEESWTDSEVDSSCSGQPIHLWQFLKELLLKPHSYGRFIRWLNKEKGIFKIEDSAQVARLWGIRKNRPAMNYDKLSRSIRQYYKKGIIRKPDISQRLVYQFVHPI
# Procedure, shortened: as §1
# [15] = biological target: T10, ETV7 (Homo sapiens, UniProt Q9Y603 1-341); settings: protein: recombinant; tags: N-terminal GST; dsDNA, one strand shown
# T10 sequence: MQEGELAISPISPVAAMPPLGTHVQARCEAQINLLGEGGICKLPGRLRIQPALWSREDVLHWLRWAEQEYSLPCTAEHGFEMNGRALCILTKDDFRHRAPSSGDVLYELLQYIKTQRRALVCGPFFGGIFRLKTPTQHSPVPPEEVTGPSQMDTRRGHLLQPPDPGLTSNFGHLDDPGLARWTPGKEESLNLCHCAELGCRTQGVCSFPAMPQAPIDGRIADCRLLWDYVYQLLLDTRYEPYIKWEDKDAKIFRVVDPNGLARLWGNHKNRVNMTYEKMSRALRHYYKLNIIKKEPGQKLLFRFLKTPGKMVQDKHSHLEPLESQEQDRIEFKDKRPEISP
# Procedure, shortened: as §1
# [16] = biological target: T11, ELF5 (Homo sapiens, UniProt Q9UKW6-2 1-255); settings: protein: recombinant; tags: N-terminal GST; dsDNA, one strand shown
# T11 sequence: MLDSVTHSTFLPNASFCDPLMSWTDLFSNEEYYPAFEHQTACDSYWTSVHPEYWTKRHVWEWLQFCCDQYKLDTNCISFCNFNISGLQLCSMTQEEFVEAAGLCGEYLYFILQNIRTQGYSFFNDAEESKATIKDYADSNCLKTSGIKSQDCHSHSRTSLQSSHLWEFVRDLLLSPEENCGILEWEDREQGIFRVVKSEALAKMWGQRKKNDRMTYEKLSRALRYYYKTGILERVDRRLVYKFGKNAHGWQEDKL
# Procedure, shortened: as §1
# [17] = biological target: T12, ETV3 (Homo sapiens, UniProt P41162-2 1-143); settings: protein: recombinant; tags: N-terminal GST; dsDNA, one strand shown
# T12 sequence: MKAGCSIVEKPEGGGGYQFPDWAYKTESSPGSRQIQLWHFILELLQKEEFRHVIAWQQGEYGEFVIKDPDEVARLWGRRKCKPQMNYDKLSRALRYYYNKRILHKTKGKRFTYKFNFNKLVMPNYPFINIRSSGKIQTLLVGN
# Procedure, shortened: as §1
# [18] = biological target: ETV6 (Homo sapiens, UniProt P41212 1-452); settings: protein: recombinant; tags: N-terminal GST; dsDNA, one strand shown
# Procedure, shortened: as §1
# Chain of CRX (O43186 whole entry): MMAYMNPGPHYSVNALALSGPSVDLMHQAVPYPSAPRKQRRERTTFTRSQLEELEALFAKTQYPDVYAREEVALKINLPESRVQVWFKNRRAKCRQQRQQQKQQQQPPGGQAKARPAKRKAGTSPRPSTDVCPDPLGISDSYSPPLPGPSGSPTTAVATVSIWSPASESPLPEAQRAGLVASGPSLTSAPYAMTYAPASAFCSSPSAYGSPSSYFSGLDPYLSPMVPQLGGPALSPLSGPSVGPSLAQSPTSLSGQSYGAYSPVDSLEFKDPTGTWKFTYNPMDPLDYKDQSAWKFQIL
# Chain of ETV5 (P41161 whole entry): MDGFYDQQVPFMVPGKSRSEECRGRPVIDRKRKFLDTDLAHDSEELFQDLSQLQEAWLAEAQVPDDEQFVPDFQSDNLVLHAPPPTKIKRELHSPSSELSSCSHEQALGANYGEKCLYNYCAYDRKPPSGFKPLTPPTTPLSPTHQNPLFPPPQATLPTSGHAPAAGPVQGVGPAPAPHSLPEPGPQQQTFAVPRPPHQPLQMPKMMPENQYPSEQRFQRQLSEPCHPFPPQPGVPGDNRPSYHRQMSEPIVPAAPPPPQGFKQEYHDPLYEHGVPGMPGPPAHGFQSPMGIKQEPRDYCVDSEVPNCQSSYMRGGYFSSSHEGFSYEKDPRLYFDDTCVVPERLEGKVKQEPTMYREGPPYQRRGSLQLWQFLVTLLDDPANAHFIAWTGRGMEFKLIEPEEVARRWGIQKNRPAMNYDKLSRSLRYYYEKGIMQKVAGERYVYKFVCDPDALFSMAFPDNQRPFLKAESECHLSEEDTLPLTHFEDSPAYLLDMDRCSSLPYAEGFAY
# Chain of HSF1 (Q00613 whole entry): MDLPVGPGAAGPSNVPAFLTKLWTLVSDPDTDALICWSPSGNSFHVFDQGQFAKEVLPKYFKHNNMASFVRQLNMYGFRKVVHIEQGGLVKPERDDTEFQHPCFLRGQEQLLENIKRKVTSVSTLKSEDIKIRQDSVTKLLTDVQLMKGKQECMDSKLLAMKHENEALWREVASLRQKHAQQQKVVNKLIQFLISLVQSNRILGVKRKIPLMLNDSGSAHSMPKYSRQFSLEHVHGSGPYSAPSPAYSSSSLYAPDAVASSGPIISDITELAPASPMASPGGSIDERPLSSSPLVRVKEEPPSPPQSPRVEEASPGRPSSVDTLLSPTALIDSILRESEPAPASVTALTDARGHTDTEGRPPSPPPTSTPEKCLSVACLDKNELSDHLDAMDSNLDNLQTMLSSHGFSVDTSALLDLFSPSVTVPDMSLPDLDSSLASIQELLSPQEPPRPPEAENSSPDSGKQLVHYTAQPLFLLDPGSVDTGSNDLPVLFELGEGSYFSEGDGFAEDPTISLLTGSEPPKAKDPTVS
# Chain of ELF4 (Q99607 whole entry): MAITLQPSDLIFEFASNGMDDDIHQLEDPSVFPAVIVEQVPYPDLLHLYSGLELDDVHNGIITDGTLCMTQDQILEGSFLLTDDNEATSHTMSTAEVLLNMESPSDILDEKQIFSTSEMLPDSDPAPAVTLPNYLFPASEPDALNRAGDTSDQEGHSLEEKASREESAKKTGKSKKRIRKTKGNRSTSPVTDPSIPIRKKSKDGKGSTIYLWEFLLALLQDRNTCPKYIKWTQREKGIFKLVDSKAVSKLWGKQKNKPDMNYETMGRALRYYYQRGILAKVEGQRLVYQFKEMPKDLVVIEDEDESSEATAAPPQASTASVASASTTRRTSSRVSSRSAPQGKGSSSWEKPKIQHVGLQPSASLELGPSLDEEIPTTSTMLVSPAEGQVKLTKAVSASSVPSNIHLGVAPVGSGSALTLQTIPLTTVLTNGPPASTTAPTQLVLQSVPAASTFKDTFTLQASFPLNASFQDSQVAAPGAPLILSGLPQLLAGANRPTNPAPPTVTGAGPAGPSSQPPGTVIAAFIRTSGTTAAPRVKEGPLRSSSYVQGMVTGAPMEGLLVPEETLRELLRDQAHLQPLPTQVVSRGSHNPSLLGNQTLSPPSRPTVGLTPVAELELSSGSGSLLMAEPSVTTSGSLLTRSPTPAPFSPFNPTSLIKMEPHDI
# Chain of ETV1 (P50549 whole entry): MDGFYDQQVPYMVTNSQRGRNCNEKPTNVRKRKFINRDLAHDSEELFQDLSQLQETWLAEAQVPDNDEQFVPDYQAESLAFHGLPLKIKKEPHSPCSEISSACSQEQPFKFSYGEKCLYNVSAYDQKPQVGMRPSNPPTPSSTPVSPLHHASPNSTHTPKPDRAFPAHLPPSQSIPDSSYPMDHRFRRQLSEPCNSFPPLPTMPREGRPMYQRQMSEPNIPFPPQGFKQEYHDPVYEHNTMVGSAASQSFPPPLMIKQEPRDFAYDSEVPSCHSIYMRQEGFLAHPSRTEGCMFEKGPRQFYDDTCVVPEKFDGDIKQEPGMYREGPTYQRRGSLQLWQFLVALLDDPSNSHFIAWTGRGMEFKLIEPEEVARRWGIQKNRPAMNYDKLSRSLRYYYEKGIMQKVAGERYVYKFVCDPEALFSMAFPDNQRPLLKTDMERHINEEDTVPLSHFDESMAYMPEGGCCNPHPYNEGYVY
# Chain of ETV6 (P41212 whole entry): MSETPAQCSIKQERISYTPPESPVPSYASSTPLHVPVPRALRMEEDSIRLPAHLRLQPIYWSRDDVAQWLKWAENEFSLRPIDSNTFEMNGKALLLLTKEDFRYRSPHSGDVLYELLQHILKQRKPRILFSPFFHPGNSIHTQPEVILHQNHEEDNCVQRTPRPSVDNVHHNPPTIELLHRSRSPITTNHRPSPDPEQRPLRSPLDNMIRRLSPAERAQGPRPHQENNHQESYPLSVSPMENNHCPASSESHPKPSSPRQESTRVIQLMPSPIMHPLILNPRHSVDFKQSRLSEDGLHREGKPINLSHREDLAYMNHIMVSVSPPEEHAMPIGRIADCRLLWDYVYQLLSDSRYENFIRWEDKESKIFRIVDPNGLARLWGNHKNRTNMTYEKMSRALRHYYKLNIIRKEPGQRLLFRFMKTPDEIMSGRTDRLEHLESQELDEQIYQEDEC
sequence,measurement,setting,value
TTGTAG,binding signal,[1],"1.02 fold enrichment (6-mer frequency, TF over GST control)"
same,binding signal,[2],"1.1 fold enrichment (6-mer frequency, TF over GST control)"
same,binding signal,[3],"1.23 fold enrichment (6-mer frequency, TF over GST control)"
same,binding signal,[4],"1.02 fold enrichment (6-mer frequency, TF over GST control)"
same,binding signal,[5],"1.2 fold enrichment (6-mer frequency, TF over GST control)"
same,binding signal,[6],"1.31 fold enrichment (6-mer frequency, TF over GST control)"
same,binding signal,[7],"1.15 fold enrichment (6-mer frequency, TF over GST control)"
same,binding signal,[8],"1.03 fold enrichment (6-mer frequency, TF over GST control)"
same,binding signal,[9],"1.13 fold enrichment (6-mer frequency, TF over GST control)"
same,binding signal,[10],"1.25 fold enrichment (6-mer frequency, TF over GST control)"
same,binding signal,[11],"1.14 fold enrichment (6-mer frequency, TF over GST control)"
same,binding signal,[12],"1.2 fold enrichment (6-mer frequency, TF over GST control)"
same,binding signal,[13],"1.17 fold enrichment (6-mer frequency, TF over GST control)"
same,binding signal,[14],"1.09 fold enrichment (6-mer frequency, TF over GST control)"
same,binding signal,[15],"1.12 fold enrichment (6-mer frequency, TF over GST control)"
same,binding signal,[16],"1.1 fold enrichment (6-mer frequency, TF over GST control)"
same,binding signal,[17],"1.13 fold enrichment (6-mer frequency, TF over GST control)"
same,binding signal,[18],"1.13 fold enrichment (6-mer frequency, TF over GST control)"
